# Experiments:
# Assay in all cases: PBM binding z-score (relative to random genomic background probes); higher = stronger binding; sequences stand for … in GC…GCGATTGACAGCGTAGAATGAAGG
# [1] = test system: FXR:RXRa (NR concentration 270 nM, RXRa partner concentration 90 nM)
# Method in brief: (§1)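 Custom Agilent 4×180K protein-binding microarrays carried double-stranded probes. Their 34-nt variable regions held direct-repeat seeds, single-nucleotide variants, half-site ablations and random human genomic background sequences. Arrays were incubated 1 h with ligand-free nuclear receptor dimers in PBS pH 7.4, 2% milk, 0.02% Triton X-100, 1 mM DTT, 0.2 mg/mL BSA and 0.4 mg/ml salmon testes DNA. Antibodies against each partner (one per run) detected binding, and scanned fluorescence was regression-normalized. Binding z-scores use random background probes as reference.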
# [2] = test system: LXRa:RXRa (NR concentration 270 nM, RXRa partner concentration 90 nM)
# Method in brief: as §1
# [3] = test system: LXRa homodimer (NR concentration 270 nM)
# Method in brief: as §1
# [4] = test system: LXRb:RXRa (NR concentration 270 nM, RXRa partner concentration 90 nM)
# Method in brief: as §1
# [5] = test system: LXRb homodimer (NR concentration 270 nM)
# Method in brief: as §1
# [6] = test system: PPARa:RXRa (NR concentration 270 nM, RXRa partner concentration 90 nM)
# Method in brief: as §1
# [7] = test system: PPARg:RXRa (NR concentration 180 nM, RXRa partner concentration 90 nM)
# Method in brief: as §1
# [8] = test system: PPARg:RXRa 270nM:90nM, anti-RXR (NR concentration 270 nM, RXRa partner concentration 90 nM)
# Method in brief: as §1
# [9] = test system: PPARg:RXRa 30nM:10nM, anti-RXR (NR concentration 30 nM, RXRa partner concentration 10 nM)
# Method in brief: as §1
# [10] = test system: PPARg:RXRa 90nM:30nM, anti-RXR (NR concentration 90 nM, RXRa partner concentration 30 nM)
# Method in brief: as §1
# [11] = test system: PPARg:RXRa DBDmut IVT, anti-RXR (DBD mutation: RXRa K156A/R161A, NR concentration 270 nM, RXRa partner concentration 90 nM)
# Method in brief: as §1
# [12] = test system: PPARg:RXRa IVT, anti-PPARg (NR concentration 270 nM, RXRa partner concentration 90 nM)
# Method in brief: as §1
# [13] = test system: PPARg DBDmut:RXRa IVT, anti-PPARg (DBD mutation: PPARg1 K132A/R137A, NR concentration 270 nM, RXRa partner concentration 90 nM)
# Method in brief: as §1
# [14] = test system: PPARg DBDmut IVT, anti-PPARg (DBD mutation: PPARg1 K132A/R137A, NR concentration 270 nM)
# Method in brief: as §1
# [15] = test system: PPARg homodimer (NR concentration 180 nM)
# Method in brief: as §1
# [16] = test system: PXR:RXRa (NR concentration 270 nM, RXRa partner concentration 90 nM)
# Method in brief: as §1
# [17] = test system: PXR homodimer (NR concentration 270 nM)
# Method in brief: as §1
# [18] = test system: RARa:RXR (NR concentration 270 nM, RXRa partner concentration 90 nM)
# Method in brief: as §1
# [19] = test system: RARa homodimer (NR concentration 270 nM)
# Method in brief: as §1
# [20] = test system: RARb:RXRa (NR concentration 270 nM, RXRa partner concentration 90 nM)
# Method in brief: as §1
Sequence,PBM binding z-score [1],PBM binding z-score [2],PBM binding z-score [3],PBM binding z-score [4],PBM binding z-score [5],PBM binding z-score [6],PBM binding z-score [7],PBM binding z-score [8],PBM binding z-score [9],PBM binding z-score [10],PBM binding z-score [11],PBM binding z-score [12],PBM binding z-score [13],PBM binding z-score [14],PBM binding z-score [15],PBM binding z-score [16],PBM binding z-score [17],PBM binding z-score [18],PBM binding z-score [19],PBM binding z-score [20]
CAACCTAGGTCAAGGTCAAAGTCGGTTTGTGCCA,6.38,5.56,3.63,4.92,1.07,5.51,5.92,5.74,2.75,4.69,4.85,5.78,-0.338,0.164,3.33,5.19,1.48,5.29,0.703,5.17
CAGACTGGGGCAAAGGTTACCATACTCAGTACGA,2.11,2.13,0.0267,2.49,-0.226,5.94,10.9,8.6,9.03,10.1,5.78,6.11,0.811,-0.289,1.61,2.57,0.354,3.86,0.632,2.66
TTACCAAGGCGAAGGTCGTTGATCCCTCTGTAGA,1.8,1.55,-0.229,1.43,-0.992,2.44,3.98,5.81,3.02,5.86,0.0514,1.72,-0.587,-0.677,1.25,1.16,0.0255,1.26,-0.525,0.787
TCTGCTAGATCAACGATGGTCAGCTAATCTGCTA,-1.43,-0.641,-1.29,-0.993,-1.05,-0.231,-0.175,0.492,1.39,1.14,0.608,-0.401,-0.179,-0.566,-1.56,-0.434,-1.18,-0.57,-1.3,-0.346
TCTATTAGTTGAAGGGGAACCGACGAGTCCGTTT,1.21,1.19,0.437,1.19,0.829,1.23,0.0273,2.51,4.36,3.48,3,0.249,1.26,0.473,1.97,1.04,1.09,0.424,1.8,0.752
CCTACTGGGCCCAAGGTCATTGATTCCAATGCTC,2.45,2.46,1.44,2.53,0.0311,3.65,6.53,6.93,5.33,6.47,-0.0484,3.05,-0.816,-1.27,1.42,3.24,1.78,3.17,0.145,2.79
GCTGGTAGATCAAGGTTAAGAAAGACTAAGCTAA,0.17,0.885,-0.138,0.378,-0.528,1.12,0.134,1.18,-0.00579,1,-0.391,0.232,-0.0433,-0.0207,-0.421,0.348,-0.246,0.69,0.451,0.949
TCATATAGGTAATACAGGTGAAAGTGGGCATCTA,1.4,1.27,0.56,1.21,0.302,2.33,2.41,3.18,4.26,3.72,4.07,3.76,0.893,1.47,1.79,1.02,0.455,1.35,1.57,0.826
GCAGATAGGTGAAACGCAGGTAACTCAGGGTGGC,-0.146,0.0468,-0.529,-0.0922,-1.28,1.27,0.838,0.277,-0.496,0.174,3.27,1.58,0.0261,-0.672,-0.419,-0.335,-0.798,0.347,-0.582,0.748
TCTAGTAGGTTAGTCGGGGCATTCAGCCAACATA,0.874,0.731,0.367,1.54,0.412,1.9,0.856,2.5,2.88,2.8,4.91,4.13,0.243,0.851,1.41,0.733,0.807,0.939,0.282,0.996
ACAGACAGGTGATGAAGGTATCTCAGGCTATCAT,-0.127,-0.162,-0.557,-0.354,-0.55,-0.193,0.506,-0.135,-0.034,-0.24,-0.101,0.167,-0.0054,-0.542,0.117,-0.369,0.175,-0.241,-0.481,0.0103
AGAATGAGGTTATACGTAGATGAGGGAAGAAAGT,2.17,1.97,0.0433,1.72,0.276,3.19,2.17,2.49,1.05,1.88,3.97,2.32,1.45,0.893,1.18,1.18,0.759,1.96,0.66,1.57
GATACAGGGTCAGCTAGAGGCCAGAATATGGAAA,4.72,2.63,-0.176,2.61,-0.466,4.48,3.78,3.14,1.04,2.25,0.991,2.56,-0.253,-0.217,2.63,3.24,0.115,4.04,0.657,4.02
CCCGCTAGGTCAATGGTCAGCTAAAGCAGCTCGC,3.1,2.28,-0.0501,1.61,0.293,3.18,5.11,5.22,3.41,5.01,4.1,3.83,-0.504,-0.484,1.55,1.09,-0.582,1.91,-0.541,3.78
ACAGACAGGTGGGTGAAGGTAACTCAGCTGGACG,0.0751,-0.222,-0.335,-0.235,-0.295,0.238,0.861,0.585,-0.13,0.177,0.962,1.16,0.32,-0.724,0.276,-0.217,0.171,0.0103,-0.0597,0.155
CGTCCAAGGTCATAGGAGATCAGTGAAGACAGAT,6.93,5.5,1.32,3.92,0.511,5.4,4.74,4.9,2.45,3.71,3.22,3.43,1.2,0.671,2.99,4.44,1.37,4.47,0.926,4.89
GCGACTGGGGCCAAGCAGGTTACCATAAGGTTGG,-0.268,-0.471,-0.686,-0.129,-1.37,0.516,0.164,-0.27,-0.91,-0.642,-0.26,-0.0452,-0.943,-1.96,-0.242,-0.00892,-0.184,0.223,-1.01,1.14
GCTCGGAGAACAAGGTCAGAGCTTTGTCCGTAGA,1.25,1.41,-0.275,1.11,-1.02,2.37,0.176,0.774,-0.425,0.29,0.447,0.471,-0.968,-1.78,0.759,1.73,-0.538,1.79,-0.831,2.86
CCTTACGGGTCACACCAGGTTATAGCATCGGAGT,5.86,6.35,1.01,4.08,0.198,5.2,5.14,4.95,2.28,3.6,2.98,4.37,0.627,-0.128,2.63,5.3,0.565,5.06,1.44,4.06
CCTAGCAGGCCAGGGTCATTCAAGCATTTCGCTT,2.69,2.29,-0.0917,2.54,-0.65,3.66,0.697,1.82,-0.631,0.991,0.315,0.694,-0.751,-1.91,1.59,3.11,-0.0887,3.29,-0.222,2.57
ACTCGGAGGAAAAAGGTCAGAGCTACGCCAGTGA,2.49,3,0.501,2.45,-0.26,3.73,2.6,3.2,1.2,2.74,-0.318,1.1,0.319,-0.672,1.74,2.65,0.00836,3.29,1.23,3.88
ATCTCTAGGTATAGTTCAGTGAAAGATCGATAGA,0.622,1.11,0.814,0.685,1.21,0.726,0.816,1.55,0.666,1.4,0.435,0.496,1.64,2.13,1.8,0.83,1.11,1.08,1.34,1.15
GGAACGAGGGCATTCGAGTTGATAGCCTGGCGAT,0.904,1.66,-0.751,0.0314,-0.65,1.42,0.665,0.992,-0.34,0.776,3.64,2.1,-0.256,-0.793,-0.188,4.04,1.57,1.58,-0.598,1.82
CAAACTAGGTCACAGAGATCAAAGTCCGTGCGTA,4.32,3.26,0.659,2.41,0.38,5.25,8.83,7.25,5.12,7.3,8.62,9.06,1.86,1,2.16,2.28,0.448,2.78,0.89,4.03
ATCTCTGGGTAACAAGTTCAGTGAAAGAGAGGAC,0.503,0.668,0.353,0.819,0.98,1.7,1.62,1.83,0.953,1.5,2.93,2.94,0.76,0.979,1.27,1.87,1.92,0.922,1.24,1.75
AGAATAAGGTTAAGATCAGGGAAACAGAATACAT,2.47,2.22,0.239,2.09,0.458,3.06,1.75,1.62,0.741,1.19,1.89,1.76,1.42,1.21,1.6,1.18,0.822,1.93,1.11,2.46

# Reference: the supplement of paper PMC6555819
